# Targets with a hit are over-represented here; the source holds about 7,900 in all. About 0.6% of all pairs of compound and target were hits. Unmarked numbers belong to inactive results.
# What was measured:
# Test in all cases: log2 fold change, soluble protein after heating vs DMSO (PISA); higher = thermal stabilisation; K562 cells, 10 uM, 30 min; active = over 0.2 and 3.5 SD of the protein, either way, in both replicates (recomputed)
# [1] = compound: CC[C@@H]1C(=O)N(C)c2cnc(Nc3ccc(C(=O)NC4CCN(C)CC4)cc3OC)nc2N1C1CCCC1
# Outline: (§1)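 Values are thermal stability changes relative to control samples and are taken from duplicates. They are stated as log2 fold changes. Before quantification by TMTpro 16plex LC-MS/MS with equalised channel sums, K562 cells at 2×10^6 cells/mL were treated with 10 μM compound for 30 min, heated in aliquots for 3 min across 48°C-58°C, pooled, extracted in PBS with 0.5% NP-40 at 4°C, and centrifuged at 21,000xg for 90 min to give the soluble supernatant.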
# volasertib = compound: CC[C@@H]1C(=O)N(C)c2cnc(Nc3ccc(C(=O)N[C@H]4CC[C@H](N5CCN(CC6CC6)CC5)CC4)cc3OC)nc2N1C(C)C [volasertib]
# Outline: as §1
# [2] = compound: CC[C@H](C)N1C=C(C2=C(C=C(C=C21)C3=CN=C(C=C3)N4CCNCC4)C(=O)NCC5=C(C=C(NC5=O)C)C)C
# Outline: as §1
# epoxomicin = compound: CC[C@H](C)[C@@H](C(=O)N[C@@H]([C@@H](C)O)C(=O)N[C@@H](CC(C)C)C(=O)[C@]1(CO1)C)NC(=O)[C@H]([C@@H](C)CC)N(C)C(=O)C [epoxomicin]
# Outline: as §1
# [3] = compound: CCn1c(C(=O)N(C2CC2)C2CC2)cc2c3c(ncn3C)c(Nc3cc(C)n(C)n3)nc21
# Outline: as §1
# [4] = compound: CCn1cc(-c2ccnc3[nH]c(-c4cccc(CN(C)C)c4)cc23)c(-c2ccc(NC(=O)N(C)C)cc2)n1
# Outline: as §1
# [5] = compound: CN(C)CC(=O)Nc1ccc2[nH]c(=O)c3ccccc3c2c1
# Outline: as §1
# rosiglitazone = compound: CN(CCOC1=CC=C(C=C1)C[C@H]2C(=O)NC(=O)S2)C3=CC=CC=N3 (racemic) [rosiglitazone]
# Outline: as §1
# [6] = compound: CN1C2=C(C3=C1C(=O)N(N=C3)CC4=CC(=CC=C4)N)SC(=C2)S(=O)C
# Outline: as §1
# [7] = compound: CN1CCC(CNc2ccc3ncc(-c4cccc(OC(F)(F)F)c4)n3n2)CC1
# Outline: as §1
# saracatinib = compound: CN1CCN(CCOc2cc(OC3CCOCC3)c3c(Nc4c(Cl)ccc5c4OCO5)ncnc3c2)CC1 [saracatinib]
# Outline: as §1
# sotrastaurin = compound: CN1CCN(c2nc(C3=C(c4c[nH]c5ccccc45)C(=O)NC3=O)c3ccccc3n2)CC1 [sotrastaurin]
# Outline: as §1
# alvocidib = compound: CN1CC[C@H](c2c(O)cc(O)c3c(=O)cc(-c4ccccc4Cl)oc23)[C@H](O)C1 [alvocidib]
# Outline: as §1
# Tubastatin A = compound: CN1CCc2c(c3ccccc3n2Cc2ccc(C(=O)NO)cc2)C1 [Tubastatin A]
# Outline: as §1
# [8] = compound: CNC(=O)C1=CC=CC=C1NC2=NC(=NC=C2Cl)NC3=C(C=C(C=C3)N4CCOCC4)OC
# Outline: as §1
# defactinib = compound: CNC(=O)c1ccc(Nc2ncc(C(F)(F)F)c(NCc3nccnc3N(C)S(C)(=O)=O)n2)cc1 [defactinib]
# Outline: as §1
# rucaparib = compound: CNCc1ccc(-c2[nH]c3cc(F)cc4c3c2CCNC4=O)cc1 [rucaparib]
# Outline: as §1
# [9] = compound: CNc1nc(-c2ccc3c(N)n[nH]c3c2)cc(N2C[C@@H](C(=O)NC3CCCCC3)CC[C@H]2C)n1
# Outline: as §1
# encorafenib = compound: COC(=O)N[C@@H](C)CNc1nccc(-c2cn(C(C)C)nc2-c2cc(Cl)cc(NS(C)(=O)=O)c2F)n1 [encorafenib]
# Outline: as §1
# [10] = compound: COC(=O)[C@H](CCSC)NC(=O)C1=C(C=C(C=C1)NC[C@H](CS)N)C2=CC=CC=C2
# Outline: as §1
# Sequence of UniProt Q96DI7 (Q96DI7 whole entry, looked up): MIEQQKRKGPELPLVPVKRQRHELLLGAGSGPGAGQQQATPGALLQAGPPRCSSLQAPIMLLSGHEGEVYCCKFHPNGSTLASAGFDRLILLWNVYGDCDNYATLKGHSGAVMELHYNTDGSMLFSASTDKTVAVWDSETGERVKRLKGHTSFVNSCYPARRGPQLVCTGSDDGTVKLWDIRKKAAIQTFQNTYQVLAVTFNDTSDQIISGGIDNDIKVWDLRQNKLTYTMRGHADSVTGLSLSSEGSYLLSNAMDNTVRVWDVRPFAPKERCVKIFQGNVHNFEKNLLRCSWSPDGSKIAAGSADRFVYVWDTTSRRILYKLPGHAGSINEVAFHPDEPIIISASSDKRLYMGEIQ
# Sequence of UniProt O60271 (O60271 whole entry, looked up): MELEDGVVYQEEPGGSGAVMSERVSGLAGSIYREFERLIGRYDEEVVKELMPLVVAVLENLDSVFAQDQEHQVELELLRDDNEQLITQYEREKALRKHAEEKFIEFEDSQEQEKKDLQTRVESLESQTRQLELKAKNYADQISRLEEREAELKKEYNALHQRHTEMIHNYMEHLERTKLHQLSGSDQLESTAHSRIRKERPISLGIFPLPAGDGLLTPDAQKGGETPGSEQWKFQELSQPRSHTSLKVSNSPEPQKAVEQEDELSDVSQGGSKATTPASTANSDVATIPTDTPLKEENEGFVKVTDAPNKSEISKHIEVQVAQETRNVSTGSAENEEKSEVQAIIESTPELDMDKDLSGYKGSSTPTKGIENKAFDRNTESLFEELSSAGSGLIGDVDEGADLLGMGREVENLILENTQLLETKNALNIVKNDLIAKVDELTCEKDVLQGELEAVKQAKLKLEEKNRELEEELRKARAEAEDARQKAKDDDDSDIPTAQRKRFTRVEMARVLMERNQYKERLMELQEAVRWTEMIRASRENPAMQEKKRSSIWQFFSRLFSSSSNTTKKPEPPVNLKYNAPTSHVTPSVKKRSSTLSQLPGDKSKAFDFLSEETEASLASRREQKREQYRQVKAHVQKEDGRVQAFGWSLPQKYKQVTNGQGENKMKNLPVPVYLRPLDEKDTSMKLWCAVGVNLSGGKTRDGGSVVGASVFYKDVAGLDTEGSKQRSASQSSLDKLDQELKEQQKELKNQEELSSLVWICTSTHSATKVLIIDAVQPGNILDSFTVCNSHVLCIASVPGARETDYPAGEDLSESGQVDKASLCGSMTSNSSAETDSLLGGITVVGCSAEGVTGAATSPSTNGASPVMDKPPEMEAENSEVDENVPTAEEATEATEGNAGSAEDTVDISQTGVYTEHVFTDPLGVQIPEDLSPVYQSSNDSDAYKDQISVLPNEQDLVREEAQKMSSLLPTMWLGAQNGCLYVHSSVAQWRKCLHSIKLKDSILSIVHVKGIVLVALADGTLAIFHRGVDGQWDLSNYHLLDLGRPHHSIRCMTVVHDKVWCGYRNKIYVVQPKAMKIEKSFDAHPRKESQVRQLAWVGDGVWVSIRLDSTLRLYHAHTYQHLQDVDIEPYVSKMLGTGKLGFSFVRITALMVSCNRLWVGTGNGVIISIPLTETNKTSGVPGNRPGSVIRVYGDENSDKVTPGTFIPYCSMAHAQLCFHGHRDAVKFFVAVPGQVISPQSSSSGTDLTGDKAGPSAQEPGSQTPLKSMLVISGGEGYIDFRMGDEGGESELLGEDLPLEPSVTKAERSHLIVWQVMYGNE
# Sequence of UniProt Q6YHU6 (Q6YHU6 whole entry, looked up): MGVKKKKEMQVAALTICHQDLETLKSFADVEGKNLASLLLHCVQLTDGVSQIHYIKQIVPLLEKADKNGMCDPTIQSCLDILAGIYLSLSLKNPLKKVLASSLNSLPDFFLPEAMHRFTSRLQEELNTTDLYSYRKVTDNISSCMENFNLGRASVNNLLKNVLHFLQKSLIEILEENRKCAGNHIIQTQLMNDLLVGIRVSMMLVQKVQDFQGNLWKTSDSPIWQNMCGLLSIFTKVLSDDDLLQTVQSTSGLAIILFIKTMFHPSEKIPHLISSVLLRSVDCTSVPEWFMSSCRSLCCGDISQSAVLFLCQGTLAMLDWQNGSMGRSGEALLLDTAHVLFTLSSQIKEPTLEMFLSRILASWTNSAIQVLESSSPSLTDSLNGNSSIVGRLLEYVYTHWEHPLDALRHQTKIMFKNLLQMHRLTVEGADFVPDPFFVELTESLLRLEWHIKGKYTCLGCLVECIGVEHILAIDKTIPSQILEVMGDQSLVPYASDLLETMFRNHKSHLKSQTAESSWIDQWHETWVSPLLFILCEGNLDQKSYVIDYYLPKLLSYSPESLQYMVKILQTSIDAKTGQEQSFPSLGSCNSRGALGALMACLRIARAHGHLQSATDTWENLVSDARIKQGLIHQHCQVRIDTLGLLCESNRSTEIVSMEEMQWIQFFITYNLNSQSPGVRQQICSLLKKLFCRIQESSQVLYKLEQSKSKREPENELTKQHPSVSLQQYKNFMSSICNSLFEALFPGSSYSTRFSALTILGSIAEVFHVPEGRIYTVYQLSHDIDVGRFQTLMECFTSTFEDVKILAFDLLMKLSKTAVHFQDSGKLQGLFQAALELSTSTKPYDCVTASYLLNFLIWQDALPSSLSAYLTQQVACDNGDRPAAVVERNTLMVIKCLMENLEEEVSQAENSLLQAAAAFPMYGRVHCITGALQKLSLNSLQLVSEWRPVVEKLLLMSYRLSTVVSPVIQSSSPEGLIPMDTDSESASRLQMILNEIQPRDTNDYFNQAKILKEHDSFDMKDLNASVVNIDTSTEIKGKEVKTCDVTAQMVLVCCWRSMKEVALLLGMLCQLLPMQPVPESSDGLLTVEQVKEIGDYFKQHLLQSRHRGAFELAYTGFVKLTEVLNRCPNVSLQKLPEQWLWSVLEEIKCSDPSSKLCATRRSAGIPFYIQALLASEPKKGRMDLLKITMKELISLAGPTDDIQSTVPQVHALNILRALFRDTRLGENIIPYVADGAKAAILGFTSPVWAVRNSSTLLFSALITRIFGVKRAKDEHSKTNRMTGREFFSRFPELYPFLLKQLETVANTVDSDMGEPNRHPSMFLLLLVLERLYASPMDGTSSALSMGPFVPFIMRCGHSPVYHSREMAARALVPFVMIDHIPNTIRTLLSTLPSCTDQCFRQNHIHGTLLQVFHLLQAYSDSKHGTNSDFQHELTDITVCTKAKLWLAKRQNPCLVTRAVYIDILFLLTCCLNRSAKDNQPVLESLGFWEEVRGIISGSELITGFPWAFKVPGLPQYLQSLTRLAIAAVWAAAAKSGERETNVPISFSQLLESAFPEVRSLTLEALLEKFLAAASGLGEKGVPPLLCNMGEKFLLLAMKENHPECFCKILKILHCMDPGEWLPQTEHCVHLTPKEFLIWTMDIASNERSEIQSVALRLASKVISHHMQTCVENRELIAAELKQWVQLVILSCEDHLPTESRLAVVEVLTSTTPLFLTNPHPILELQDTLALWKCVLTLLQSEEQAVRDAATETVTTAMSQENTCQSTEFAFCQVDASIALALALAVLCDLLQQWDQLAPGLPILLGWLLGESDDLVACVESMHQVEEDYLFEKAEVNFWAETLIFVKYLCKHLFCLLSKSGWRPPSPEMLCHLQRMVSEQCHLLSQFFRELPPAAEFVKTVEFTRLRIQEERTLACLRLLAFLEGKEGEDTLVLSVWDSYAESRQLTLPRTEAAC
# Sequence of UniProt P51571 (P51571 whole entry, looked up): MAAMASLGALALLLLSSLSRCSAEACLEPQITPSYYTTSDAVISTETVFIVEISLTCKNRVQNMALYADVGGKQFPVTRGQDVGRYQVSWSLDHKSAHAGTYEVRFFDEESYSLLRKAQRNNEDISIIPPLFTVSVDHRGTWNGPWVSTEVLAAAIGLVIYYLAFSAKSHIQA
# Sequence of UniProt Q9Y5J6 (Q9Y5J6 whole entry, looked up): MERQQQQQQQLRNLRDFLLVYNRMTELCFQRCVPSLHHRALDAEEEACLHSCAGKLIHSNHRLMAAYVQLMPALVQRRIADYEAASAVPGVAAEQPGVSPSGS
# Sequence of UniProt Q9Y5X1 (Q9Y5X1 whole entry, looked up): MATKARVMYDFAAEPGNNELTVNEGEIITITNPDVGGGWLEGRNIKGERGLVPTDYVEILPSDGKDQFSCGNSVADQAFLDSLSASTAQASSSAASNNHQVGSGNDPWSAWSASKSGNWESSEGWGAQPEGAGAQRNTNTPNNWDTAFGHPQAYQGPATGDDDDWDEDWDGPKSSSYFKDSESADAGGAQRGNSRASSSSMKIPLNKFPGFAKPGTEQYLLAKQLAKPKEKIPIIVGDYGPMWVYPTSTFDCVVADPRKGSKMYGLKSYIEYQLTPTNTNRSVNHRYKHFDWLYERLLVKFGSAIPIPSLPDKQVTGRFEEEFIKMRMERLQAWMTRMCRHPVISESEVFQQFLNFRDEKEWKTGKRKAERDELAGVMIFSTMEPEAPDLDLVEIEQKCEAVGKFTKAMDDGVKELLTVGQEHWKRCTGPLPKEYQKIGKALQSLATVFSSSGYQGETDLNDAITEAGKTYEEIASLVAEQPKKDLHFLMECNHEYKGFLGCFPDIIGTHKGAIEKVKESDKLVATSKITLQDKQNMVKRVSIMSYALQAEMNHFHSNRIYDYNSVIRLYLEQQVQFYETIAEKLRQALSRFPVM
# Sequence of UniProt Q9NQZ5 (Q9NQZ5 whole entry, looked up): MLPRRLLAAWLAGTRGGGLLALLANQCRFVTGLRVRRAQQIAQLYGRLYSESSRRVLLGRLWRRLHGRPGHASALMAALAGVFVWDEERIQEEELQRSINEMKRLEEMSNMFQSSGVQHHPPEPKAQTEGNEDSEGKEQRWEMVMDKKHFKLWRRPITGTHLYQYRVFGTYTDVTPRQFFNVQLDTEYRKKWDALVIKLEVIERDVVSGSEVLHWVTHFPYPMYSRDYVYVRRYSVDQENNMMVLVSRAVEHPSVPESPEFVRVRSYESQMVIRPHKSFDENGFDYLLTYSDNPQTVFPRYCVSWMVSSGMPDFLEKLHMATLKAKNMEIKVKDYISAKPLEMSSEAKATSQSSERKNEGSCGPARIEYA
Target,log2 fold change [1],log2 fold change (volasertib),log2 fold change [2],log2 fold change (epoxomicin),log2 fold change [3],log2 fold change [4],log2 fold change [5],log2 fold change (rosiglitazone),log2 fold change [6],log2 fold change [7],log2 fold change (saracatinib),log2 fold change (sotrastaurin),log2 fold change (alvocidib),log2 fold change (Tubastatin A),log2 fold change [8],log2 fold change (defactinib),log2 fold change (rucaparib),log2 fold change [9],log2 fold change (encorafenib),log2 fold change [10]
SNRNP40 (UniProt Q96DI7),0.067,0.059,0.026,-0.05,-0.018,-0.033,-0.012,-0.001,-0.029,0.261 (active),0.068,-0.01,0.143,-0.092,0.045,0.128,0.012,-0.03,0.039,-0.034
STARD7 (UniProt Q9NQZ5),-0.07,-0.032,0.007,0.024,0.037,-0.123,0.012,0.055,0.012,-0.158,-0.021,0.041,-0.122,-0.005,-0.012,-0.047,-0.009,-0.014,0.03,-0.043
THADA (UniProt Q6YHU6),-0.003,-0.017,0.011,-0.007,0,0.057,0.051,0.076,-0.019,-0.146,0,-0.104,-0.095,0.073,-0.036,-0.079,-0.017,0.047,0.09,-0.014
TLK1 (UniProt Q9UKI8),0.017,-0.088,0.02,-0.018,0.01,-0.054,0.033,0.026,-0.086,-0.037,0.022,-0.011,-0.022,0.036,-0.064,-0.013,-0.029,-0.002,0.022,-0.033
TCERG1 (UniProt O14776),-0.145,-0.445 (active),0.133,0.116,-0.076,-0.032,0.135,0.071,-0.038,-0.136,-0.051,-0.086,-0.18,0.11,-0.011,-0.288,-0.003,0.08,0.063,-0.105
SLC27A2 (UniProt O14975),-0.094,-0.408 (active),0,-0.05,0.277 (active),-0.064,0.016,-0.032,-0.092,0.313 (active),0,0.005,-0.079,-0.015,0.144,-0.006,0.056,0.333 (active),0.015,-0.034
SSR4 (UniProt P51571),0.004,-0.01,-0.004,0.029,0.06,0.002,-0.022,0.015,-0.028,0.045,-0.008,0.013,-0.035,0.006,0.014,0.015,0,0.004,-0.028,-0.007
SLC7A6 (UniProt Q92536),0.048,0.042,-0.099,0.211,0.014,-0.018,0.04,0.023,-0.036,0.122,0.018,0.022,-0.096,0,-0.16,-0.056,-0.034,0.027,0.002,-0.047
SSX2 (UniProt Q16385),-0.046,-0.102,0.071,0.131,0.007,-0.036,0.007,0.045,-0.06,0.021,0.017,-0.028,0.024,0.062,0.066,-0.114,0.025,-0.078,0.021,-0.012
STEAP3 isoform 2 (UniProt Q658P3),0.036,-0.013,-0.023,0.01,0.028,-0.084,0.002,0.021,0.041,-0.096,-0.02,-0.027,-0.059,-0.027,-0.025,-0.067,0.055,-0.024,0.012,0.006
TIMM10B (UniProt Q9Y5J6),0.033,-0.011,-0.064,0.274,0.115,-0.033,-0.12,-0.041,0.063,0.131,-0.046,0.074,-0.022,0.109,0.484 (active),-0.074,0.017,-0.106,-0.022,-0.117
SNX9 (UniProt Q9Y5X1),-0.125,-0.309 (active),0.04,-0.02,-0.018,-0.021,-0.006,0.025,0.009,-0.137,0.01,-0.064,-0.069,-0.025,0.038,-0.112,0.058,-0.005,0.049,0
TERF2IP (UniProt Q9NYB0),-0.038,-0.205,0.001,0.081,0.02,0.01,0.045,0.016,0.026,-0.039,0.038,-0.065,-0.106,0.128,0.008,-0.195,-0.052,-0.016,-0.011,-0.007
STAT6 (UniProt P42226),-0.196,-0.594 (active),-0.02,-0.074,-0.033,0.1,0.093,0.038,0.018,-0.11,0.087,0.115,-0.153,0.101,0.029,-0.121,0.076,0.201,0.189,-0.168
SMCHD1 (UniProt A6NHR9),0.009,-0.326,0.098,-0.189,-0.015,-0.085,0.032,-0.118,-0.023,-0.144,-0.238,-0.084,-0.492,0.002,-0.028,-0.45,0.183,0.075,0.188,-0.088
SPAG9 (UniProt O60271),-0.039,-0.168,0.046,0.028,-0.014,0.02,0.02,0.043,-0.009,-0.203,0.014,-0.037,-0.047,0.003,0.02,-0.044,0.049,0.034,0.023,-0.011
